Experimental data from PubChem BioAssay (Tox21).
Where “and” joins values, the source holds several entries; their conditions need not be identical. Identical values can stand only once. Inconclusive results are not listed. Where a call stands in place of a potency, no number is given. Some structures have more than one record in an assay (separate samples or runs), and their calls can disagree. Calls of active or inactive are those of the source. Unless noted, calls come from the whole dose curve; as a rule, active = well fitted curve in the direction sought with a large enough effect in the repeat runs; inconclusive = weak or mixed curves; inactive = no such curve, though single readings can be large; an effect the other way counts as inactive or inconclusive.

Assays:
[1] = qHTS assay for small molecules that induce genotoxicity in human embryonic kidney cells expressing luciferase-tagged ATAD5 (AID 651632); note: nearly all actives have a fitted effect of over 15% in size; note: potency is the fitted concentration of half-maximal effect
Outline: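 Reporter cells (HEK293T) express luciferase-tagged ATAD5, a protein that accumulates after DNA damage. Treat 16 hr at 37C/5% CO2, add Amplite, wait 30 min at RT, and read luminescence.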

[2] = qHTS assay for small molecule agonists of the p53 signaling pathway - cell viability (AID 651633; calls by dose curve; note: nearly all actives have a fitted effect of over 30% in size; note: potency is the fitted concentration of half-maximal effect)
Outline: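 p53RE-bla cells were treated with compound for 16 hours at 37 C. Cytotoxicity was then measured as CellTiter-Glo luminescence after 30 min at room temperature.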

[3] = qHTS assay for small molecules that induce genotoxicity in human embryonic kidney cells expressing luciferase-tagged ATAD5 - cell viability (AID 651634; calls by dose curve; note: nearly all actives have a fitted effect of over 25% in size; note: potency is the fitted concentration of half-maximal effect)
Outline: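 Seeding of 2,000 HEK293T ATAD5-luciferase cells per well preceded pin-tool compound transfer. Plates sat 15.5 hr at 37C under 5% CO2, then fluorescence was read after 30 min with CellTiter-Fluor.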

[4] = qHTS assay for small molecule disruptors of the mitochondrial membrane potential - cell viability (AID 720634; calls by dose curve; note: nearly all actives have a fitted effect of over 20% in size; note: potency is the fitted concentration of half-maximal effect)
Outline: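 Measuring cytotoxicity alongside mitochondrial potential, the screen quantified ATP by luminescence in HepG2 cells after 1 hr compound incubation and a 30 min room-temperature CellTiter-Glo step.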

[5] = qHTS assay to test for compound auto fluorescence at 590 nm (red) in HepG2 cells (AID 720674)
Outline: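 Seeding: 2,000 HepG2 cells/well, MEM/10% FBS, overnight 37 C. Dosing: compound vs DMSO. Incubation: 1 hr, 37 C, 5% CO2. Read: fluorescence 540 ex/590 em, Rose Bengal sodium as red reference.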

[6] = qHTS assay to test for compound auto fluorescence at 535 nm (green) in HepG2 cells (AID 720675)
[7] = qHTS assay to test for compound auto fluorescence at 460 nm (blue) in HEK293 cells (AID 720678)
Outline: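 Intrinsic compound fluorescence is recorded in live HEK293 cultures after overnight incubation at 37C, 5% CO2, using excitation 405 nm and emission 460 nm. Values are referenced to triamterene.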

[8] = qHTS assay to test for compound auto fluorescence at 590 nm (red) in HEK293 cells (AID 720679)
Outline: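 Red autofluorescence, HEK293 cells: 2,000 cells/well; attach 4-5 hr 37C; add 23 nL cpd or DMSO; incubate o/n 37C 5% CO2; read Ex540/Em590; Rose Bengal sodium reference.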

[9] = qHTS assay to test for compound auto fluorescence at 535 nm (green) in HEK293 cells (AID 720680)
[10] = qHTS assay to test for compound auto fluorescence at 460 nm (blue) in HEK293 cell free culture (AID 720681)
Outline: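 Compounds were added to cell-free DMEM with 10% FBS and fluorescence read directly. The blue channel used 405 nm excitation and 460 nm emission, with triamterene as the reference fluorophore.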

[11] = qHTS assay to test for compound auto fluorescence at 535 nm (green) in HEK293 cell free culture (AID 720682)
Outline: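 Steps: dispense DMEM/10% FBS into empty wells; pin in compound or DMSO; measure fluorescence at 485/535 nm. Values are fluorescein equivalents.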

[12] = qHTS assay to test for compound auto fluorescence at 590 nm (red) in HEK293 cell free culture (AID 720683)
Outline: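 Cell-free wells of DMEM with 10% FBS received compound, and intrinsic fluorescence was read at excitation/emission 540/590 nm. Values expressed as equivalence to Rose Bengal sodium.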

[13] = qHTS assay to test for compound auto fluorescence at 590 nm (red) in HepG2 cell free culture (AID 720684)
Outline: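 Compounds are added to culture medium (MEM, 10% FBS) lacking cells, then fluorescence is read at excitation 540 nm, emission 590 nm, with Rose Bengal sodium as the equivalency standard.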

[14] = qHTS assay to test for compound auto fluorescence at 460 nm (blue) in HepG2 cell free culture (AID 720685)
Outline: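 Compound (23 nL) or DMSO pinned into cell-free MEM with 10% FBS; blue fluorescence read at 405/460 nm excitation/emission, expressed as auto-fluorescence equivalency to triamterene.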

[15] = qHTS assay to test for compound auto fluorescence at 535 nm (green) in HepG2 cell free culture (AID 720686)
[16] = qHTS assay to test for compound auto fluorescence at 460 nm (blue) in HepG2 cells (AID 720687)
Outline: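 HepG2 cells in MEM with 10% FBS, attached overnight at 37 C, were exposed to compound or DMSO for 1 hr at 37 C, 5% CO2. Blue fluorescence was read at 405/460 nm, with triamterene as reference fluorophore.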

[17] = molecular target: Glucocorticoid receptor (Homo sapiens) (UniProt P04150); assay: qHTS assay to identify small molecule agonists of the glucocorticoid receptor (GR) signaling pathway (AID 720691; active = well fitted activation curve with a large enough effect in the signal ratio in the repeat runs, not every such curve was filed as active; the % refers to the signal ratio); details: GR-bla HeLa, beta-lactamase reporter ratio, 18 h; activation: at 62.4 µM (top of the series)
Sequence of Glucocorticoid receptor (Homo sapiens) (P04150 whole entry, looked up): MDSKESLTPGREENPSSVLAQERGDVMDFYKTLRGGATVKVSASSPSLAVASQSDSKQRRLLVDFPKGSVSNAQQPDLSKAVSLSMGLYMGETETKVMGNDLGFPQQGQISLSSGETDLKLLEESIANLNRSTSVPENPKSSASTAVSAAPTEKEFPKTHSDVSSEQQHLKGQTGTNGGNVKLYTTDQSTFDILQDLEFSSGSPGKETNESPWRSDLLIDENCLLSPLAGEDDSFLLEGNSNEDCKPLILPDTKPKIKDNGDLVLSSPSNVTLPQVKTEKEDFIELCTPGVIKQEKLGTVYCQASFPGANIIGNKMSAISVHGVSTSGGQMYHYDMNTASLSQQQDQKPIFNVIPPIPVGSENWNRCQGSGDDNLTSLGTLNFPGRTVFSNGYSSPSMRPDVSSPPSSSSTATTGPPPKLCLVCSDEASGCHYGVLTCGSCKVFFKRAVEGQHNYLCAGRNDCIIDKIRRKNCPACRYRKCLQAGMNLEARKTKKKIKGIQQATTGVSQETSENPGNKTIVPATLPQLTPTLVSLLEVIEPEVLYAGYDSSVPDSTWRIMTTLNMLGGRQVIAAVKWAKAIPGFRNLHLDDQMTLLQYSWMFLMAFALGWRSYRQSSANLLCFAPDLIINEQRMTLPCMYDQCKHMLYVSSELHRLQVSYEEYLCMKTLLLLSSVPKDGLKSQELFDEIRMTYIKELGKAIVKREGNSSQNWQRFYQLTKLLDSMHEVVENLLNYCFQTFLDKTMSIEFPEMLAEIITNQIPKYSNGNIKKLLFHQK
Outline: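 Reporter read-out: fluorescence intensity following 2 h room-temperature LiveBLAzer B/G FRET substrate loading. Prior step: GR-bla HeLa cells held 4 h, then treated 18 h at 37 C.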

[18] = molecular target: Glucocorticoid receptor (Homo sapiens) (UniProt P04150); assay: qHTS assay to identify small molecule antagonists of the glucocorticoid receptor (GR) signaling pathway (AID 720692; active = well fitted inhibition curve with a large enough effect in the signal ratio in the repeat runs, not every such curve was filed as active; the % refers to the signal ratio; note: potency is the fitted concentration of half-maximal effect)
Outline: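 Dexamethasone (5 nM final) stimulated a stably integrated GRE-beta-lactamase reporter in HeLa cells during 18 h co-incubation with compounds; signal was quantified as fluorescence intensity of B/G FRET substrate after 2 h.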

[19] = qHTS assay for small molecule disruptors of the mitochondrial membrane potential (AID 720635); note: potency is the fitted concentration of half-maximal effect
Outline: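 HepG2 cells exposed to compound 1 hr at 37C, then Mito-MPS dye 30 min. Ratio read of aggregate (540/590 nm) versus monomer (490/535 nm) fluorescence.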

Structure (SMILES): O=c1c2ccccc2c(=O)c2c1cc(Cl)c1[nH]c3c([nH]c12)c(Cl)cc1c(=O)c2ccccc2c(=O)c13
- Potency [1]: inactive
- Potency [2]: inactive
- Potency [3]: inactive
- Potency [4]: inactive
- outcome [5]: inactive
- Potency [6]: inactive
- Potency [7]: inactive
- outcome [8]: inactive
- outcome [9]: inactive
- Potency [10]: inactive
- outcome [11]: inactive
- outcome [12]: inactive
- outcome [13]: inactive
- Potency [14]: inactive
- Potency [15]: inactive
- Potency [16]: inactive
- Potency [17]: inactive
- Potency [18]: inactive

Structure (SMILES): S=C=Nc1ccccc1
- Potency [1]: inactive
- Potency [2]: inactive
- Potency [3]: inactive
- Potency [19]: 28.2 µM (active)
- outcome [5]: inactive
- Potency [6]: inactive
- outcome [9]: inactive
- Potency [10]: inactive
- outcome [11]: inactive
- outcome [12]: inactive
- outcome [13]: inactive
- Potency [14]: inactive
- Potency [15]: inactive
- Potency [16]: inactive
- Potency [17]: inactive
- Potency [18]: inactive

Structure (SMILES): CCOC(=O)Cc1ccccc1
- Potency [1]: inactive
- Potency [2]: inactive
- Potency [3]: inactive
- outcome [5]: inactive
- Potency [6]: inactive
- Potency [7]: inactive
- outcome [8]: inactive
- outcome [9]: inactive
- Potency [10]: inactive
- outcome [12]: inactive
- outcome [13]: inactive
- Potency [14]: inactive
- Potency [15]: inactive
- Potency [16]: inactive
- Potency [17]: inactive
- Potency [18]: inactive

Structure (SMILES): N#CC(C#N)=NNc1cccc(Cl)c1
- Potency [1]: inactive
- Potency [2]: 0.864 µM (active)
- Potency [4]: inactive
- Potency [19]: 0.109 µM (active)
- outcome [5]: inactive
- Potency [6]: inactive
- Potency [7]: inactive
- outcome [8]: inactive
- outcome [9]: inactive
- Potency [10]: inactive
- outcome [11]: inactive
- outcome [12]: inactive
- outcome [13]: inactive
- Potency [14]: inactive
- Potency [15]: inactive
- Potency [16]: inactive

Structure (SMILES): C[C@]12C/C(=C/O)C(=O)C[C@@H]1CC[C@@H]1[C@@H]2CC[C@@]2(C)[C@H]1CC[C@]2(C)O
- Potency [1]: inactive
- Potency [2]: 49 µM (active)
- Potency [4]: inactive
- outcome [5]: inactive
- Potency [6]: inactive
- outcome [8]: inactive
- outcome [9]: inactive
- Potency [10]: inactive
- outcome [11]: inactive
- outcome [12]: inactive
- outcome [13]: inactive
- Potency [14]: inactive
- Potency [15]: inactive
- Potency [16]: inactive
- Potency [17]: inactive

Structure (SMILES): O=C(NC(=O)c1c(F)cccc1F)Nc1ccc(Oc2ccc(C(F)(F)F)cc2Cl)cc1F
- Potency [1]: inactive
- Potency [2]: inactive
- Potency [3]: inactive
- outcome [5]: inactive
- Potency [6]: inactive
- Potency [7]: inactive
- outcome [8]: inactive
- outcome [9]: inactive
- Potency [10]: inactive
- outcome [11]: inactive
- outcome [12]: inactive
- outcome [13]: inactive
- Potency [14]: inactive
- Potency [15]: inactive
- Potency [16]: inactive

Structure (SMILES): [O]=[Cr](=[O])([OH])[O][Cr](=[O])(=[O])[OH]
- Potency [1]: inactive
- Potency [2]: 19.5 µM (active) [middle of 4 runs]
- Potency [4]: inactive and 27.6 µM (active) and 30.6 µM (active)
- Potency [19]: inactive and 13.8 µM (active) and 27.3 µM (active)
- outcome [5]: inactive
- Potency [6]: inactive
- Potency [7]: inactive
- outcome [9]: inactive
- Potency [10]: inactive
- outcome [11]: inactive
- outcome [12]: inactive
- outcome [13]: inactive
- Potency [14]: inactive
- Potency [15]: inactive
- Potency [16]: inactive
- Potency [18]: 3.08 µM (active)

Structure (SMILES): ClC(Cl)C(Cl)(Cl)Cl
- Potency [1]: inactive
- Potency [2]: inactive
- Potency [4]: inactive
- Potency [19]: inactive
- outcome [5]: inactive
- Potency [6]: inactive
- Potency [7]: inactive
- outcome [8]: inactive
- outcome [9]: inactive
- Potency [10]: inactive
- outcome [11]: inactive
- outcome [12]: inactive
- outcome [13]: inactive
- Potency [14]: inactive
- Potency [15]: inactive
- Potency [16]: inactive
- Potency [17]: inactive
- Potency [18]: inactive

Structure (SMILES): CC(C)N(C(=O)SC/C(Cl)=C/Cl)C(C)C
- Potency [1]: inactive
- Potency [2]: 21.8 µM (active)
- Potency [4]: 54.8 µM (active)
- Potency [19]: 48.9 µM (active)
- outcome [5]: inactive
- Potency [6]: inactive
- Potency [7]: inactive
- outcome [8]: inactive
- outcome [9]: inactive
- Potency [10]: inactive
- outcome [11]: inactive
- outcome [12]: inactive
- outcome [13]: inactive
- Potency [14]: inactive
- Potency [15]: inactive
- Potency [16]: inactive

Structure (SMILES): COc1c2c(cc3c1OCO3)CCN(C)C2
- Potency [1]: inactive
- Potency [2]: inactive
- Potency [3]: inactive
- fluorescence, relative to Rose Bengal [5]: 0.142% [at 18.6 µM] (inactive)
- fluorescence, % of fluorescein control [6]: -0.0459% [at 18.6 µM] (inactive)
- fluorescence, % of fluorescent control [8]: -0.0835% [at 18.6 µM] (inactive)
- fluorescence, % of fluorescein [9]: -0.0183% [at 18.6 µM] (inactive)
- fluorescence, % of fluorescent control [10]: 0.395% [at 18.6 µM] (inactive)
- activity change [11]: -0.0284% [at 18.6 µM] (inactive)
- fluorescence, % of fluorescent control [12]: 0.174% [at 18.6 µM] (inactive)
- fluorescence, % of Rose Bengal [13]: -0.194% [at 18.6 µM] (inactive)
- fluorescence, % of fluorescent control [14]: -0.0127% [at 18.6 µM] (inactive)
- fluorescence, % of fluorescein control [15]: -0.0107% [at 18.6 µM] (inactive)
- fluorescence, % of fluorescent control [16]: -0.0807% [at 18.6 µM] (inactive)
- Potency [17]: inactive
- Potency [18]: inactive

Structure (SMILES): c1ccc(N=NNc2ccccc2)cc1
- Potency [1]: inactive
- Potency [2]: inactive
- Potency [3]: 5.45 µM (active)
- Potency [19]: 7.1 µM (active) and 5.45 µM (active)
- outcome [5]: inactive
- Potency [6]: inactive
- Potency [7]: inactive
- outcome [9]: inactive
- Potency [10]: inactive
- outcome [11]: inactive
- outcome [12]: inactive
- outcome [13]: inactive
- Potency [14]: inactive
- Potency [15]: inactive
- Potency [16]: inactive

Structure (SMILES): CN1C(=O)[C@@H](NC(=O)c2cc3ccccc3[nH]2)N=C(c2ccccc2)c2ccccc21
- Potency [1]: 11.9 µM (active)
- Potency [2]: inactive
- Potency [4]: inactive
- Potency [19]: 10.6 µM (active)
- outcome [5]: inactive
- Potency [6]: inactive
- Potency [7]: inactive
- outcome [8]: inactive
- outcome [9]: inactive
- Potency [10]: inactive
- outcome [11]: inactive
- outcome [12]: inactive
- outcome [13]: inactive
- Potency [14]: inactive
- Potency [15]: inactive
- Potency [16]: inactive

Structure (SMILES): C=CCOC(=O)c1ccccc1N
- Potency [1]: inactive
- Potency [2]: inactive
- Potency [4]: inactive
- Potency [19]: inactive
- outcome [5]: inactive
- Potency [6]: inactive
- outcome [8]: inactive
- outcome [9]: inactive
- Potency [10]: inactive
- outcome [11]: inactive
- outcome [12]: inactive
- outcome [13]: inactive
- Potency [14]: inactive
- Potency [15]: inactive
- Potency [16]: inactive
- Potency [17]: inactive

Structure (SMILES): CCC1(CC)C(=O)N=C(O)NC1=O
- Potency [1]: inactive
- Potency [2]: inactive
- Potency [3]: inactive
- outcome [5]: inactive
- Potency [6]: inactive
- Potency [7]: inactive
- outcome [8]: inactive
- outcome [9]: inactive
- Potency [10]: inactive
- outcome [11]: inactive
- outcome [12]: inactive
- outcome [13]: inactive
- Potency [14]: inactive
- Potency [15]: inactive
- Potency [16]: inactive
- Potency [17]: inactive
- Potency [18]: inactive
